# An excerpt weighted towards active compounds, which were near 7.3% of everything screened.
# FMDV inh: blocks foot and mouth disease virus; FMDV antiviral cell-based qHTS; 1.2% of 410,000 active; AID 1159524; Potency, µM (highest dose often 57.9 µM), inactives show at the highest dose activity change, negative = inhibition, usual class: inhibitors; calls by dose curve; tested in HEK293T cells; further: read-out not given here; potency means the concentration at half of the fitted maximal effect; nearly all actives have a fitted effect of over 45% in size
# VACV mCherry inh: inhibitors of vaccinia virus infection (mCherry reporter signal); Vaccinia virus mCherry reporter infection, fluorescence; Potency, µM (highest dose often 36.5 µM), for the others: at the top dose activity change, negative = inhibition, most hits filed as inhibitors; 0.63% of 310,000 active; calls by dose curve; tested in A549 cells; further: potency means the concentration at half of the fitted maximal effect; nearly all actives have a fitted effect of over 35% in size
# VACV Venus inh: inhibitors of vaccinia virus (Venus reporter); AID 720580; Potency, µM (doses to about 36.5 µM), without a hit: top-dose activity change, negative = inhibition, most hits filed as inhibitors; Vaccinia virus Venus reporter expression, fluorescence; 0.46% of 330,000 active; calls by dose curve; tested in A549 cells; further: potency means the concentration at half of the fitted maximal effect; nearly all actives have a fitted effect of over 30% in size
# HCMV inh: blocks human cytomegalovirus replication; HFF cells, HCMV-luciferase reporter, 72 h; active compounds read low; activity change, negative = inhibition, % at 57.5 µM; 4.5% of 410,000 active; AID 1259415; in the data active means activity change below about -60%; inconclusive means no clear call, values can overlap the other calls; inactive means above about -39%
#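 HFF cells seeded 16 h at 37C, treated with compounds, infected with luciferase-reporter HCMV at MOI 1 PFU/cell; luciferase read at 72 h post infection, normalized to buffer-only and Salinomycin controls.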
# HCV inhibitor: inhibitors of hepatitis C virus infection | Huh7.5.1 HCVcc-Cre infection, luciferase reporter, 44 h | Potency, µM (titrated, usually from 41.8 µM), inactives show at the highest dose activity change, negative = inhibition, usual class: inhibitors | 3.4% of 340,000 active | AID 651820; active means well fitted inhibition curve with a large enough effect; inconclusive means small, poorly fitted or top-dose-only effect, or another doubt; inactive means no such curve, though single readings can be large or run the other way; further: potency means the concentration at half of the fitted maximal effect
#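 A cell-based infection assay in which seeded cells (1,000 per well) receive test compound after 4 h, are inoculated with HCVcc-Cre at approximately 0.5 moi, and are incubated 44 h before luminescence detection.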
# Active calls of the source: *; i = inactive; ? = inconclusive; nt = no result shown; ! = not confirmed by another sample. On the % scale 0 is the no-effect control and ±100 the full control effect.
SMILES,FMDV inh,VACV mCherry inh,VACV Venus inh,HCMV inh,HCV inhibitor
O=C(c1cc(-c2ccc(Cl)cc2)n[nH]1)N1CCN(S(=O)(=O)c2ccc(Br)s2)CC1,-26.6%,11.2µM*,?,?,nt
CCOC(=O)c1c(-c2ccccc2)oc2ccc(OCC(O)CN(C)C)cc12 (stereo unspecified),-12.8%,?,?,-36.8,14.1µM*
Cc1ccccc1C(=O)NNC(=S)NC(=O)c1ccc(Cl)cc1Cl,nt,-29.3%,?,?,0.562µM*
Nc1ncnc2c1nc(Cl)n2[C@@H]1O[C@H](CO)[C@@H](O)[C@@H]1O,nt,?,12.6µM*,nt,nt
CCOc1ccccc1CNC(=O)C1CCN(C2=NS(=O)(=O)C(c3ccc(C)c(C)c3)=C2C)CC1,-22.0%,-3.0%,1.6%,-8.1,nt
CC(=O)Nc1ccc(S(=O)(=O)N(C)CC(=O)OCC(=O)NNC(=O)c2ccccc2F)cc1,4.47µM*,-14.8%,-5.3%,10.6,12.5%
O=[N+]([O-])c1ccc(N2CCc3ccccc3C2)cc1,34.0%,nt,nt,-102.2*,-18.9%
N#Cc1c(Nc2ccccc2C(F)(F)F)s[nH]c1=O,-17.0%,-15.1%,-4.7%,?,0.1%
CCCOc1cccc(C(=O)N(Cc2ccc(C)o2)C2CCS(=O)(=O)C2)c1 (stereo unspecified),-24.2%,-7.9%,-5.8%,?,nt
Cc1ccc(CNC(=O)c2ccc(CSCc3ccccc3C)o2)cc1,-5.5%,2.2%,-11.3%,6.7,nt
COc1ccc2[nH]c(=O)c3c(c2c1)OC(C)(C)C=C3,-24.3%,12.6µM*,11.2µM*,-96.4*,-9.4%
Cc1cc(C)c(Cn2c(=O)n(CCCC(=O)NCc3ccc4c(c3)OCO4)c(=O)c3sccc32)c(C)c1,-16.4%,-7.7%,-14.1%,31.2,nt
c1ccc(C[n+]2cccc(-c3ccccc3)c2)cc1,-27.9%,?,-25.1%,-72.4*,-16.5%
COc1cc([C@@H]2c3cc4c(cc3[C@@H](O)[C@H]3COC(=O)[C@H]23)OCO4)cc(OC)c1O,nt,11.2µM*,?,nt,nt
COc1cc([C@@H]2c3cc4c(cc3C[C@H]3COC(=O)[C@@H]32)OCO4)cc(OC)c1O,nt,10µM*,?,nt,nt
COCC(=O)N1CC(=O)N2[C@@H](CO)[C@H](c3ccc(Br)cc3)[C@@H]2C1,nt,nt,nt,2.9,nt
COc1cccc2sc(N(Cc3cccnc3)C(=O)C3CCCCC3)nc12,-6.8%,-3.9%,-3.6%,-31.7,nt
COC(=O)N1CCC[C@@]2(CCN(C(=O)Nc3ccccc3)C2)C1,15.5%,nt,nt,nt,nt
CCCCN(CC)CCNC(=O)c1cc2c(=O)n(CC)c3ccccc3c2s1,0.0%,-20.9%,-23.4%,78.1,2.51µM*
COC(=O)[C@@H](c1ccccc1Cl)N1CCc2sccc2C1,-22.0%,-4.7%,-17.4%,nt,nt
O=C(Nc1ccccc1)Nc1cc(Cl)cc(Cl)c1,-28.7%,nt,11.2µM*,-91.4*,?
O=C1NC(=O)N(c2ccccc2)C(=O)/C1=C/C=C/c1ccco1,?,nt,nt,-100.2*,?
COC(=O)c1ccccc1NC(=O)CSc1nc2cccnc2n1C,-13.0%,i,-10.9%,-37.9,-27.4%
Cc1ccccc1NC(=S)Nc1cccc2cnccc12,?,-7.6%,-0.4%,-65.3*,-11.0%
CCn1cc(C(=O)NCCCOC)c(=O)c2cc(S(=O)(=O)N(C)C3CCCCC3)ccc21,-18.7%,-17.2%,-6.4%,-36.4,1.8%
Cc1ccc(C(=O)NC(=S)NCc2cccnc2)cc1C,8.3%,nt,nt,?,-2.5%
Cc1ccc(/C=N/NC(=O)c2cccnc2)s1,9.7%,i,-3.3%,-5.0,15.6%
N#CCC(=O)Nc1ccc(C(=O)NNC(=S)NC2CC2)cc1,6.0%,i,-13.4%,-96.6*,-11.7%
Cc1cc(C)c(C)c(N=Nc2nc3ccccc3n2C)c1C,?,?,?,-10.1,?
